Data published in PubChem BioAssay AID1159580 (chemical genetic matrix, 2015).
Several values for one entry are separate records, joined by “and”; a condition that tells them apart may be missing. Equal values may be shown once. Hit rate of the full screen: of about 5,500 compounds, about 2,000 (36%) were called active. Another 18% or so got no clear call; they are omitted. Cut-off read from the data, not from the text of the source: active = normalized growth mostly below about 0.91 (no sharp cut-off); inconclusive = no clear call, values can overlap the other calls; inactive = mostly above about 0.92. The list shows a part of the results.

Experiment: chemical genetic growth profiling, strain panel (AID 1159580);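 note: tested at 20 µM; growth read once vehicle control cultures reached saturation at 30 °C; 1 = growth at the plate median or of vehicle wells; lower values mean less growth of the strain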
Conditions: growth OD

Measured: normalized growth

CCN(CC)CCOC(=O)c1ccc(N)cc1
inactive: S. cerevisiae deletion strains, locus YJR075W, strain HOC1, active compounds read low 1.07 | S. cerevisiae deletion strains, locus YKL009W, strain mrt4, active compounds read low 0.978 | S. cerevisiae deletion strains, locus YKL068W, active compounds read low 0.987 | S. cerevisiae deletion strains, locus YKL085W, strain MDH1 (second series), active compounds read low 0.981 | S. cerevisiae deletion strains, locus YKL085W, strain MDH1, active compounds read low 0.981 | S. cerevisiae deletion strains, locus YKL160W, strain elf1, active compounds read low 1.01 | S. cerevisiae deletion strains, locus YKL190W, strain CNB1, active compounds read low 1.01 | S. cerevisiae deletion strains, locus YKR001C, strain vps1, active compounds read low 0.986 | S. cerevisiae deletion strains, locus YKR026C, strain gcn3, active compounds read low 0.99 | S. cerevisiae deletion strains, locus YKR091W, strain srl3, active compounds read low 0.988 | S. cerevisiae deletion strains, locus YLL001W, strain dnm1, active compounds read low 1.02 | S. cerevisiae deletion strains, locus YLL026W, active compounds read low 1 | S. cerevisiae deletion strains, locus YLL041C, strain sdh2, active compounds read low 0.987 | S. cerevisiae deletion strains, locus YLR027C, strain aat2, active compounds read low 0.994 | S. cerevisiae deletion strains, locus YLR039C, strain RIC1, active compounds read low 1.03 | S. cerevisiae deletion strains, locus YLR058C, strain SHM2, active compounds read low 1.01 | S. cerevisiae deletion strains, locus YLR102C, strain apc9, active compounds read low 0.986 | S. cerevisiae deletion strains, locus YLR113W, strain HOG1, active compounds read low 1.02 | S. cerevisiae deletion strains, locus YLR221C, strain rsa3, active compounds read low 0.958 | S. cerevisiae deletion strains, locus YLR258W, strain gsy2, active compounds read low 0.975 | S. cerevisiae deletion strains, locus YLR262C, strain YPT6 (second series), active compounds read low 0.991 | S. cerevisiae deletion strains, locus YLR262C, strain YPT6, active compounds read low 1.04 | S. cerevisiae deletion strains, locus YLR268W, strain sec22, active compounds read low 0.959 | S. cerevisiae deletion strains, locus YLR320W, strain mms22, active compounds read low 0.969 | S. cerevisiae deletion strains, locus YLR330W, strain CHS5, active compounds read low 1.01 | S. cerevisiae deletion strains, locus YLR342W, strain FKS1 (second series), active compounds read low 1 | S. cerevisiae deletion strains, locus YLR342W, strain FKS1, active compounds read low 1.02 | S. cerevisiae deletion strains, locus YLR357W, strain rsc2, active compounds read low 0.955 | S. cerevisiae deletion strains, locus YLR370C, strain arc18, active compounds read low 1.01 | S. cerevisiae deletion strains, locus YLR371W, strain rom2, active compounds read low 0.992 | S. cerevisiae deletion strains, locus YLR384C, strain iki3, active compounds read low 0.991 | S. cerevisiae deletion strains, locus YLR418C, strain cdc73, active compounds read low 0.975 | S. cerevisiae deletion strains, locus YML016C, strain PPZ1, active compounds read low 1.01 | S. cerevisiae deletion strains, locus YML032C, strain rad52, active compounds read low 0.99 | S. cerevisiae deletion strains, locus YML120C, strain ndi1, active compounds read low 0.989 | S. cerevisiae deletion strains, locus YML124C, strain tub3, active compounds read low 0.995 | S. cerevisiae deletion strains, locus YMR058W, strain fet3, active compounds read low 0.983 | S. cerevisiae deletion strains, locus YMR078C, strain ctf18, active compounds read low 0.992 | S. cerevisiae deletion strains, locus YMR125W, strain sto1, active compounds read low 0.962 | S. cerevisiae deletion strains, locus YMR129W, active compounds read low 0.982 | S. cerevisiae deletion strains, locus YMR205C, strain PFK2, active compounds read low 1 | S. cerevisiae deletion strains, locus YMR223W, strain ubp8, active compounds read low 0.997 | S. cerevisiae deletion strains, locus YMR231W, strain pep5, active compounds read low 0.997 | S. cerevisiae deletion strains, locus YMR263W, strain SAP30, active compounds read low 1.01 and 0.982 | S. cerevisiae deletion strains, locus YMR307W, strain GAS1, active compounds read low 0.975 and 0.992 | S. cerevisiae deletion strains, locus YNL067W, strain RPL9B, active compounds read low 1.01 | S. cerevisiae deletion strains, locus YNL071W, strain lat1, active compounds read low 0.966 | S. cerevisiae deletion strains, locus YNL128W, strain TEP1, active compounds read low 1.01 | S. cerevisiae deletion strains, locus YNL153C, strain GIM3, active compounds read low 1.01 and 0.998 | S. cerevisiae deletion strains, locus YNL175C, strain NOP13, active compounds read low 0.991 | S. cerevisiae deletion strains, locus YNL183C, strain NPR1, active compounds read low 1 | S. cerevisiae deletion strains, locus YNL197C, strain WHI3, active compounds read low 0.986 | S. cerevisiae deletion strains, locus YNL209W, strain ssb2, active compounds read low 0.975 | S. cerevisiae deletion strains, locus YNL224C, strain SQS1, active compounds read low 0.998 | S. cerevisiae deletion strains, locus YNL233W, strain BNI4, active compounds read low 1.01 | S. cerevisiae deletion strains, locus YNL248C, strain rpa49, active compounds read low 0.938 | S. cerevisiae deletion strains, locus YNL250W, strain rad50, active compounds read low 0.986 | S. cerevisiae deletion strains, locus YNL271C, strain bni1, active compounds read low 0.985 | S. cerevisiae deletion strains, locus YNL298W, strain CLA4, active compounds read low 0.99 | S. cerevisiae deletion strains, locus YNL307C, strain MCK1, active compounds read low 0.986 | S. cerevisiae deletion strains, locus YNL322C, strain KRE1 (second series), active compounds read low 0.986 | S. cerevisiae deletion strains, locus YNL322C, strain KRE1, active compounds read low 1 and 0.981 | S. cerevisiae deletion strains, locus YNR049C, strain mso1, active compounds read low 0.975 | S. cerevisiae deletion strains, locus YNR052C, strain pop2, active compounds read low 0.988 | S. cerevisiae deletion strains, locus YOL006C, strain TOP1, active compounds read low 1.04 | S. cerevisiae deletion strains, locus YOL012C, strain htz1 0.92 | S. cerevisiae deletion strains, locus YOL147C, strain pex11, active compounds read low 0.988 | S. cerevisiae deletion strains, locus YOR001W, strain rrp6, active compounds read low 1.01 | S. cerevisiae deletion strains, locus YOR061W, strain CKA2, active compounds read low 1.01 | S. cerevisiae deletion strains, locus YOR069W, strain VPS5, active compounds read low 1.01 | S. cerevisiae deletion strains, locus YOR070C, strain gyp1, active compounds read low 0.996 | S. cerevisiae deletion strains, locus YOR080W, strain dia2, active compounds read low 0.996 | S. cerevisiae deletion strains, locus YOR083W, strain WHI5 (second series), active compounds read low 0.979 | S. cerevisiae deletion strains, locus YOR083W, strain WHI5, active compounds read low 1 | S. cerevisiae deletion strains, locus YOR106W, strain vam3, active compounds read low 1.02 | S. cerevisiae deletion strains, locus YOR136W, strain idh2, active compounds read low 0.996 | S. cerevisiae deletion strains, locus YOR144C, strain elg1, active compounds read low 0.994 | S. cerevisiae deletion strains, locus YOR184W, strain ser1, active compounds read low 0.991 | S. cerevisiae deletion strains, locus YOR231W, strain MKK1, active compounds read low 1.02 | S. cerevisiae deletion strains, locus YOR265W, strain rbl2, active compounds read low 0.985 | S. cerevisiae deletion strains, locus YOR270C, strain vph1, active compounds read low 0.983 | S. cerevisiae deletion strains, locus YOR290C, strain snf2, active compounds read low 0.946 | S. cerevisiae deletion strains, locus YOR316C, strain cot1, active compounds read low 0.992 | S. cerevisiae deletion strains, locus YPL051W, strain arl3, active compounds read low 0.997 | S. cerevisiae deletion strains, locus YPL055C, strain LGE1, active compounds read low 1.03 | S. cerevisiae deletion strains, locus YPL078C, strain atp4, active compounds read low 1.02 | S. cerevisiae deletion strains, locus YPL106C, strain sse1, active compounds read low 0.929 | S. cerevisiae deletion strains, locus YPL240C, strain hsp82, active compounds read low 0.991 | S. cerevisiae deletion strains, locus YPL241C, strain CIN2, active compounds read low 0.993 | S. cerevisiae deletion strains, locus YPL256C, strain CLN2, active compounds read low 1.04 | S. cerevisiae deletion strains, locus YPR119W, strain clb2, active compounds read low 0.986 | S. cerevisiae deletion strains, locus YPR141C, strain kar3, active compounds read low 0.989 | S. cerevisiae deletion strains, locus YPR163C, strain tif3, active compounds read low 0.994 | S. cerevisiae deletion strains, locus YPR167C, strain met16, active compounds read low 0.991 | S. cerevisiae deletion strains, strain wtn01, active compounds read low 0.996 | S. cerevisiae strains, strain wild type, active compounds read low 1.01
